Values without a mark were called inactive. Calls of active or inactive are those of the source. Rule as the data show it, unless noted: active = inhibition above about 44%; inactive = the rest.
Key:
[1] = StAR promoter reporter inhibitors, counter-screen for LRH-1 inverse agonist project, cell-based, luminescence, high throughput (AID 651611; in the data active = inhibition above about 28%); settings: StAR promoter luciferase reporter counterscreen, at 3.6 µM, stronger effect = higher value
[2] = target: Nuclear receptor subfamily 5 group A member 2 (Homo sapiens) (UniProt O00482); assay: LRH-1 (NR5A2) inverse agonists, retest, confirmation, cell-based, luminescence (AID 651613; in the data active = inhibition above about 42%;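 also: HEK293T cells co-transfected with LRH-1 and StAR promoter luciferase reporter; 0% = vehicle wells and 100% = parental cells lacking receptor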); settings: cell-based LRH-1 luciferase reporter, inverse agonism; at 3.6 µM; stronger effect = higher value
Nuclear receptor subfamily 5 group A member 2 (Homo sapiens), sequence (O00482 whole entry, looked up): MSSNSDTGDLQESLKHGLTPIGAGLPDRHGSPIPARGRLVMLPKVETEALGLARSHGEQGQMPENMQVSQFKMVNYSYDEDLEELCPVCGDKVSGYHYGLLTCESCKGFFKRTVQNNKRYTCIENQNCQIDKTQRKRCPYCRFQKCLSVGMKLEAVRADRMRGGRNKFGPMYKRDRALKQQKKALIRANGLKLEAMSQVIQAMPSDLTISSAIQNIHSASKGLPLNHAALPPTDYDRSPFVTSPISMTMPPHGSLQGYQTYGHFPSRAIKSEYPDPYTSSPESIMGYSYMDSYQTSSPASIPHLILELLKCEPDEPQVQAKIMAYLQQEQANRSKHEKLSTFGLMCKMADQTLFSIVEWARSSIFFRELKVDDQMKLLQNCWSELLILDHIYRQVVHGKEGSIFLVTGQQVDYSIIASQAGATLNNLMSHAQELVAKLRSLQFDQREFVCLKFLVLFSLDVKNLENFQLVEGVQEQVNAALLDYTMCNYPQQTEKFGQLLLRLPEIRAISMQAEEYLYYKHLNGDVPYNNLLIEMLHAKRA

[3] = target: Steroidogenic factor 1 (Homo sapiens) (UniProt Q13285); assay: SF1 (NR5A1) inverse agonists, counter-screen for LRH-1 inverse agonist project, cell-based, luminescence, high throughput (AID 651614); settings: cell-based SF1 luciferase reporter, at 3.6 µM, stronger effect = higher value;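 also: cells cotransfected with StAR promoter reporter and SF1 expression vector; 0% = vehicle on cells with receptor and 100% = vehicle on cells lacking receptor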
Steroidogenic factor 1 (Homo sapiens), sequence (Q13285 whole entry, looked up, the tested form may be a part): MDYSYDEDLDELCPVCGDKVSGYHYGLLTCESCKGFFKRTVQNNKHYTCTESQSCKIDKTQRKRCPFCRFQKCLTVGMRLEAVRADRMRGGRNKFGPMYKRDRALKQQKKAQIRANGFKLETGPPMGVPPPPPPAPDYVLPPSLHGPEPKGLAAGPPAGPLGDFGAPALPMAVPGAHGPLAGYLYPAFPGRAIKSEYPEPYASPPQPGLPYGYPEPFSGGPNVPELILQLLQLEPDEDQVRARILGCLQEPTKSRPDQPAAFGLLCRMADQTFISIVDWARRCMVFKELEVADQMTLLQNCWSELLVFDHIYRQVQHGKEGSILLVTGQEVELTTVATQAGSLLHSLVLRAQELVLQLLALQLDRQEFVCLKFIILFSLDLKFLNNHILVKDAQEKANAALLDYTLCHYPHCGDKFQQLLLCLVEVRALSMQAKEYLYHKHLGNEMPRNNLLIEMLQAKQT

[4] = VP16 transactivation reporter inhibitors, counter-screen for LRH-1 inverse agonist project, cell-based, luminescence, high throughput (AID 651615; in the data active = inhibition above about 33%); settings: Gal4-VP16 luciferase reporter cells, at 3.6 µM, stronger effect = higher value

| SMILES | inhibition [1] | inhibition [2] | inhibition [3] | inhibition [4] |
| --- | --- | --- | --- | --- |
| O=C(CSc1nc2[nH]ncc2c(=O)n1-c1ccccc1)c1ccc2c(c1)OCCO2 | 0.39% | 38.2% | 32.6% | -16.1% |
| CCN(Cc1ccccc1)c1ccc(/C=N/NS(=O)(=O)c2ccc(C)c([N+](=O)[O-])c2)cc1 | 10.9% | 40.7% | 61.3% (active) | 9.15% |
| Cc1c(C(C)C)c(=O)n(-c2ccc(S(=O)(=O)NC3CCCCC3)cc2)n1C | 23.7% | 60.6% (active) | 62.1% (active) | 47.9% (active) |
| O=c1[nH]c(Nc2ccc3c(c2)OCCO3)nnc1Cc1ccccc1 | 0.14% | 59.5% (active) | 37.8% | -12.8% |
| COc1cc(NC(=O)Cn2ccsc2=N)c(C)cc1[N+](=O)[O-] | 11.8% | 49.5% (active) | 58% (active) | -0.82% |
| CC1CC(C)CN(c2cc(N(C)CCO)c([N+](=O)[O-])c3nonc23)C1 (stereo not drawn) | 13.7% | 64.2% (active) | 63.6% (active) | -3.82% |
| COCCn1c(SCC(=O)Nc2ccc(NC(C)=O)cc2)nc2ccccc2c1=O | 17% | 57.9% (active) | 52% (active) | 2.35% |
| O=C(CSc1ncnc2c1cnn2Cc1ccccc1)Nc1ccc2c(c1)OCCO2 | 2.88% | 61.3% (active) | 54% (active) | 2.68% |
| O=C(CSc1nnc(CNC(=O)c2ccccc2F)o1)Nc1ccc2c(c1)OCCO2 | 10.5% | 56.9% (active) | 51.6% (active) | -7.98% |
| Cc1onc(NC(=O)c2ccc([N+](=O)[O-])o2)c1Br | 4.26% | 64.9% (active) | 58.4% (active) | -9.49% |
| CC(=O)c1ccc(-c2cnc3c(NC=O)cc(-c4ccc(S(C)(=O)=O)cc4)cn23)cc1 | 31.7% (active) | 74.8% (active) | 70.3% (active) | -0.51% |
| O=c1c2ccccc2c(C=Nc2ccccc2O)c(O)n1-c1nccs1 | 5.33% | 46.1% (active) | 35.1% | -7.97% |
| COc1ccc(C2=Nn3c(nnc3-c3ccncc3)SC2)cc1OC | 24.5% | 48% (active) | 39.6% | -2.76% |
| COc1cc(-c2noc(C)c2-c2ccc(N(C)C)nc2)cc(OC)c1OC | 58.7% (active) | 53% (active) | 63.2% (active) | -0.05% |
| CC(=O)Nc1ncc(Cc2cc(Cl)ccc2Cl)s1 | 11.1% | 50.2% (active) | 46.7% (active) | 2.54% |
| Cc1cc(C)c(SCCc2ccncc2)c(C)c1 | 5.23% | 63.7% (active) | 57.5% (active) | 34.3% (active) |
| CN1C=C/C(=C\c2cc[n+](C)c3ccccc23)c2ccccc21 | 28.6% (active) | 108% (active) | 46.8% (active) | 81.4% (active) |
| O=C(Cn1ccc(=O)[nH]c1=O)c1ccc([N+](=O)[O-])o1 | 13.1% | 14.3% | 14.9% | -16.8% |
| CCOc1ccc(S(=O)(=O)Nc2cc(OC)ccc2OC)cc1 | 35.8% (active) | 54.4% (active) | 49.1% (active) | 22.6% |
| Cc1c(F)cccc1NS(=O)(=O)c1ccc(N2CCCC2=O)cc1 | -2.14% | 56% (active) | 47.1% (active) | 3.58% |
| Cc1ccc(Sc2ccc(NC(=O)CCl)cc2)cc1C | 0.02% | 52.6% (active) | 56.5% (active) | -14.4% |
| CS(=O)(=O)N1CCN(c2ccc(NC(=O)CSc3nnc(-c4ccco4)o3)cc2)CC1 | 4.74% | 54% (active) | 54.1% (active) | -2.76% |
| O=[N+]([O-])c1ccc(/C=N/n2c(CO)nc3ccccc32)s1 | 16.3% | 62.2% (active) | 59.9% (active) | 2.51% |
| Cc1cc2oc(=O)cc(-c3ccccc3)c2c(C)c1-c1ccc(CO)cc1 | 10.8% | 71.5% (active) | 63.6% (active) | 16.8% |
| c1ccc(-c2nc(NCc3cccnc3)c3oc4ccccc4c3n2)cc1 | 19.2% | 62.4% (active) | 60.6% (active) | -22.9% |
| CC(O)(c1cccc(F)c1)c1nc(-c2ccc(S(C)(=O)=O)cc2)cs1 (stereo not drawn) | 2.43% | 48.7% (active) | 44.9% (active) | -6.85% |

| SMILES | inhibition [1] | inhibition [2] | inhibition [3] | inhibition [4] |
| --- | --- | --- | --- | --- |
| COc1ccc(N2CCN(C(=O)c3ccc(CNS(=O)(=O)c4cccc(OC)c4)cc3)CC2)cc1 | 9.25% | 27.8% | 29.5% | 6.88% |
| Nc1cccc(OCCCCCOc2cccc(N)c2)c1 | -18.2% | 41.7% (active) | 54% (active) | -5% |
| S=C(Nc1ccc(Br)cc1)Nc1ccc2c(c1)OCCO2 | -74.4% | -51.1% | -27.8% | -71.3% |
| Cc1nnc(SCC(=O)Nc2sc3c(c2C(N)=O)CCCC3)[nH]c1=O | 10.4% | 46.6% (active) | 29.9% | -3.51% |
| CCn1c2ccccc2c2cc(/C=N/n3cn[nH]c3=S)ccc21 | 4.27% | 28.1% | 34.3% | -3.24% |
| COc1ccc(OC)c(C2=NS(=O)(=O)N(C)C(C(=O)Nc3ccc(C(C)=O)cc3)=C2)c1 | 4.76% | 44.8% (active) | 45% (active) | -9.42% |
| CCc1ccccc1NC(=O)CSc1nnc([C@@H]2CCCN2C(=O)OC(C)(C)C)o1 | 16.4% | 50.5% (active) | 59% (active) | -8.78% |
| CN(C)C(=O)Cn1c(SCC(=O)Nc2ccc3c(c2)OCO3)nc2ccccc21 | -0.98% | 22.2% | 28.2% | -0.46% |
| O=C(COC(=O)CCN1C(=O)C2CC=CCC2C1=O)NCCc1ccccc1 (stereo not drawn) | 11.9% | 40.1% | 44.8% (active) | 3.03% |
| O=C(NNc1ccccc1)C(=O)NNS(=O)(=O)c1ccc([N+](=O)[O-])cc1 | 1.65% | 12.9% | 27.1% | 20.1% |
| COc1ccc(NC(=O)COC(=O)/C=C/C(=O)OCC(=O)Nc2ccc(OC)c(Cl)c2)cc1Cl | 6.28% | 50.8% (active) | 53.9% (active) | -16% |
| CCCCCCCn1ccc(=N)cc1 | 44.1% (active) | 86.7% (active) | 77.7% (active) | 67.9% (active) |
| O=C(COc1ccc(C(=O)c2ccccc2)cc1)NCc1ccc(F)cc1 | 19.9% | 28.7% | 37.9% | 30.4% |
| O=C(NNc1ccc([N+](=O)[O-])cc1[N+](=O)[O-])c1ccco1 | 12.4% | 57.6% (active) | 60% (active) | 3.35% |
| CC(=O)Nc1ccc(NC(=O)CSc2ccc(-c3ccc(-n4ccnc4)cc3)nn2)cc1 | 9.71% | 52% (active) | 53% (active) | -5.42% |
| Cc1[nH]c2ccccc2c1/C=N/Nc1ccc([N+](=O)[O-])cc1 | -1.71% | 55.8% (active) | 56.5% (active) | -3.15% |
| Cn1cccc1C(=O)OCC(=O)NCCCc1ccccc1 | 3.25% | 54% (active) | 44.4% (active) | -22% |
| COc1ccc(/C=N/OCC(=O)NC(c2ccccc2)c2ccccc2)cc1OC | 30.5% (active) | 72.7% (active) | 66.4% (active) | 54.7% (active) |
| CCC(C)n1c(SCC(=O)NCCc2ccc(S(N)(=O)=O)cc2)nc2ccsc2c1=O (stereo not drawn) | 10.6% | 48.7% (active) | 52.6% (active) | -3.41% |
| O=C(CSc1nc2ccccc2c(=O)n1-c1ccc(Cl)c(Cl)c1)Nc1ccc2c(c1)CCC2 | -1.82% | 49.9% (active) | 37.8% | -40.9% |
| COc1cc(/C=C2/SC(=Nc3ccc(O)cc3)NC2=O)ccc1O | 38.7% (active) | 48.5% (active) | 43.5% (active) | -31.2% |
| O=C(CSc1nc(=O)n2cc(Cl)ccc2n1)Nc1ccc2c(c1)OCCO2 | 3.01% | 47.8% (active) | 44.1% (active) | -4.83% |
| COc1ccc(C(=O)C(C)Oc2cccc(NC(=O)c3cccc([N+](=O)[O-])c3)c2)cc1 (stereo not drawn) | 1.27% | 35.4% | 44.1% (active) | -5.28% |
| CC(=O)c1ccc(NC(=O)CN2C(=O)NC3(CCc4ccccc43)C2=O)cc1 (stereo not drawn) | 12.2% | 61.5% (active) | 49.3% (active) | -0.14% |
| O=C(COC(=O)c1ccc(S(=O)(=O)N2CCCC2)cc1)Nc1ccc(N2CCOCC2)cc1 | 18.1% | 48.5% (active) | 57.4% (active) | -7.59% |
| Cc1onc(-c2ccccc2Cl)c1-c1nc(-c2ccccn2)no1 | 17.1% | 67.3% (active) | 52.7% (active) | 7.63% |

From PubChem BioAssay
